Holding throughout (assay type): functional
In assay [1] the test system is Plasmodium falciparum. The assay is described as follows: GSK_TCMDC: Inhibition of Plasmodium falciparum 3D7 in whole red blood cells, using parasite LDH activity as an index of growth. Test compounds present at 2uM.
Assay [2] concerns Plasmodium falciparum. The assay is described as follows: GSK_TCMDC: Inhibition of Plasmodium falciparum Dd2 in whole red blood cells, using parasite LDH activity as an index of growth. Test compounds present at 2uM.
The subject of another assay is HepG2. The assay is described as follows: GSK_TCMDC: Percent inhibition of human HepG2 cell line. Test compounds present at 10uM.

The term Inhibition denotes the relative decrease from the control value, in per cent. Low readings indicate a response near the control, high ones a response far below the control.

Take `Fc1cccc(Cl)c1-c1nc(NCCC(c2ccccc2)c2ccccc2)no1`: the results for the Inhibition with Plasmodium falciparum [1], in the assay with Plasmodium falciparum [2] and with HepG2 were 99%, 87% and 4%, respectively.

In the case of `COc1cc(Nc2nccc(-c3c(-c4cccc(NC(=O)c5c(F)cccc5F)c4)nn4ccccc34)n2)cc(OC)c1OC`, the figures for the Inhibition in the assay with Plasmodium falciparum [1], in the assay with Plasmodium falciparum [2] and with HepG2 were 98%, 98% and 74%, respectively.

As to `O=C(Nc1ccc(OC2CCN(Cc3ccco3)C2)c(Cl)c1)c1ccc2ncccc2c1.O=C(O)C(F)(F)F` (centres undefined), the Inhibition in the assay with Plasmodium falciparum [1] amounted to 92%; in the assay on Plasmodium falciparum [2] it was 42%; in the assay with HepG2, 1%.

Values taken from ChEMBL document CHEMBL1157539, “Thousands of chemical starting points for antimalarial lead identification” (Nature, 2010).
